Experimental findings from PubChem BioAssay AID504329 (Southern Research Specialized Biocontainment Screening …, 2011) are described below.

The campaign covered roughly 340,000 compounds. About 1,000 (0.29%) were called active. Rule as the data show it: inconclusive = inhibition above about 27% without an active follow-up result; inactive = below that. Not all results are given here. Entries with a potency or affinity are not part of this list.

The assay in a line: NS1A inhibition, H1N1 influenza, cell based functional assay (AID 504329). The note with it: percent inhibition, at 12.5 µM, active compounds read high.
Usually inhibition stands for the drop in the measured response relative to a control, in per cent. `COC(=O)c1ccc2c(c1)C(=O)/C(=C/c1ccc(C)cc1)O2`: the inhibition is 0.65% (inactive).

With `CC1(C)Cc2c(cnn2-c2ccccc2)C(NC(=O)CCCn2cncn2)C1` (centres undefined), the inhibition was 4.41% (inactive).

As to `Cc1ccccc1CN1CCC(n2nccc2NC(=O)CCCc2ccccc2)CC1`, the inhibition is -1.87% (inactive).

On to `O=C(NCc1cnn(-c2ccccc2)c1)C1CCC(=O)N(C2CC2)C1` (centres undefined), for which the inhibition is -1.14% (inactive).

As to `CC(C)C(NC(=O)C(NC(=O)C1OC2OC(C)(C)OC2C2OC(C)(C)OC12)C(C)C)C(=O)O` (centres undefined), the inhibition is 4.15% (inactive).

Take `COc1ccccc1/C=N/NC(=S)Nc1cccnc1`: the inhibition is 2.47% (inactive).

Turning to `COc1cccc(/C=N/NC(=S)Nc2cccnc2)c1`, the inhibition is 8.47% (inactive).

As to `Fc1c(F)c(F)c(/C=N/NC(=S)Nc2cccnc2)c(F)c1F`, the inhibition was 4.9% (inactive).

As to `Oc1ccc(/C=N/NC(=S)Nc2cccnc2)cc1`, the inhibition was -2.94% (inactive).

Turning to `COC(=O)c1cc(OC)c(OC)cc1NC(=O)C(C)Sc1ccc(C)cc1` (centres undefined), the inhibition was -9.85% (inactive).

Take `CC1(C)C2CC=C(CN3CCC(O)CC3)C1C2` (centres undefined): the inhibition is 4.73% (inactive).

On to `O=C(Nc1ccc(Cl)cc1)Nc1ccccn1`, for which the inhibition was -13.9% (inactive).

On to `COc1ccc(CNC(=O)Cn2nc(C(F)(F)F)c(Br)c2C)cc1`, for which the inhibition is -1.07% (inactive).

With `Nc1ccc(NC(=S)Nc2ccccc2)cc1`, the inhibition was 8.73% (inactive).

With `C/C(=N\NC(=O)c1ccc(Cl)cc1)c1ccccn1`, the inhibition was -5.53% (inactive).

For `O=C(NCCNC(=O)c1ccccn1)c1ccc(F)cc1`, the inhibition was 4.55% (inactive).

Consider `CCOc1ccc(OCc2ccc(C(=O)N/N=C(\C)c3ccccn3)cc2)cc1`, for which the inhibition is -8.32% (inactive).

Turning to `CC(C)(C)c1ccc(C(=O)NCCCNC(=O)c2ccccn2)cc1`, the inhibition was 0.93% (inactive).

For `CSc1ccc(CN(C)C(=O)c2cc(Cl)c3c(c2)OCCO3)cc1`, the inhibition was 0.05% (inactive).

As to `Cc1ccc(C)c(S(=O)(=O)N2CCN(C(=O)CCNS(=O)(=O)c3ccc(C)c(C)c3)CC2)c1`, the inhibition is 5.37% (inactive).

For the compound `Cc1ccc2nc(-c3cccc(S(=O)(=O)N4CCCC4)c3)cn2c1`, the inhibition was -1.58% (inactive).

With `COc1ccc(C(=O)NCCc2c[nH]c3ccccc23)cc1S(=O)(=O)N1CCCCC1C` (centres undefined), the inhibition is -1.05% (inactive).

As to `Cc1c(-c2ccccc2)nc2ccccc2c1C(=O)Nc1ccncc1`, the inhibition was -4.14% (inactive).

On to `CC(C)=CCC[C@](C)(O[C@@H]1O[C@H](CO[C@@H]2OC[C@H](O[C@@H]3OC[C@@H](O)[C@H](O)[C@H]3O)[C@H](O)[C@H]2O)[C@@H](O)[C@H](O)[C@H]1O)C1CC[C@]2(C)C1[C@H](O)CC1[C@@]3(C)CC[C@H](O)C(C)(C)C3[C@@H](O)C[C@]12C` (some centres undefined), for which the inhibition was -10.2% (inactive).

On to `CC(=O)N1CCN(c2ccc(NCc3ccc(Br)o3)cc2)CC1`, for which the inhibition was 6.1% (inactive).

With `CC(=O)N1CCN(c2ccc(NCc3ccc(-c4cccc(Cl)c4)o3)cc2)CC1`, the inhibition is 23.9% (inactive).

Consider `C=CCn1c(CC(=O)Nc2ccc(C)cc2C)nnc1SCC(=O)N1CCOCC1`, for which the inhibition is -7.34% (inactive).

As to `C/C(=C\c1ccccc1)CN1CCN(c2cccc(Cl)c2)CC1`, the inhibition is -1.4% (inactive).

`Cc1ncc(N=Nc2ccc(F)cc2)c(-c2ccc(Cl)cc2)n1`: the inhibition was 10.6% (inactive).

As for `COc1ccc(-c2nc(C)ncc2N=Nc2ccccc2)cc1`, the inhibition is 24.1% (inactive).

Regarding `COc1ccc(N=Nc2nc(-c3ccccc3)c(-c3ccccc3)[nH]2)cc1`, the inhibition is 13.8% (inactive).

As to `Cc1ncc(N=Nc2ccccc2)c(-c2ccccc2)n1`, the inhibition is 23.1% (inactive).

Take `CSC1=N/C(=C/c2ccc(-n3cncn3)cc2)C(=O)N1`: the inhibition is 18.2% (inactive).

Take `Cc1cccc(C(=S)N2CCOCC2)n1`: the inhibition is -4.89% (inactive).

With `CC(=NNC(=S)N1CCCCCC1)c1cccc2cccnc12`, the inhibition was 25.3% (inactive).

Take `CSC(=S)N/N=C(\C)c1ccccc1`: the inhibition was -5.26% (inactive).

`CC(=NNC(=S)N1CC2CCC(CC2)C1)c1cccc(C)n1`: the inhibition was 23.1% (inactive).

`CSC(=S)N/N=C(\C)c1ccc(Br)cc1`: the inhibition was -6.45% (inactive).

Consider `C/C(=N/O)c1ccccn1`, for which the inhibition is 1.41% (inactive).

In the case of `CC(=NNC(=S)N1CCN(c2ccccn2)CC1)c1ccccn1`, the inhibition was 15.8% (inactive).

In the case of `S=C(Nc1ccc2nc(-c3ccccn3)c(-c3ccccn3)nc2c1)N1CCCCC1`, the inhibition was -3.09% (inactive).

For `O=C(CN1C(=O)c2ccc([N+](=O)[O-])cc2C1=O)Nc1ccccc1N1CCCC1`, the inhibition was -7.2% (inactive).

In the case of `Cc1ccsc1/C=N/Nc1nc(=O)[nH]nc1C`, the inhibition was 12% (inactive).

Turning to `O=[N+]([O-])c1cc([N+](=O)[O-])c(Oc2ccc(Br)cc2Br)cc1NN1CCCCC1`, the inhibition is -0.23% (inactive).

Turning to `NCCCC[C@H](N)c1nnc([C@H](CCC(=O)O)NC(=O)C2CCNCC2)o1`, the inhibition was 11.3% (inactive).

On to `C[C@H]1CN([C@@H](C)CO)C(=O)c2cccc(NC(=O)c3ccncc3)c2O[C@H]1CN(C)C(=O)Nc1ccccc1`, for which the inhibition is -10.3% (inactive).

As to `S=C(Nc1ccccc1)N1CCN(C2CCCCC2)CC1`, the inhibition is 11.4% (inactive).

For `C/C(=N\NC(=O)C1CCCN(S(=O)(=O)c2ccccc2)C1)c1ccncc1` (centres undefined), the inhibition was -23.8% (inactive).

`S=C(NCc1ccccc1)N1CCN(C2CCCCC2)CC1`: the inhibition was -12% (inactive).

Consider `C/C(=N\NC(=O)C1CCCN(S(=O)(=O)c2ccccc2)C1)c1cccnc1` (centres undefined), for which the inhibition was -20.5% (inactive).

As for `CC(=O)C1=C(O)C(=O)N(CCC(=O)O)C1c1ccccc1[N+](=O)[O-]` (centres undefined), the inhibition is -13.3% (inactive).

Consider `Cc1ccccc1Nc1ccc(S(=O)(=O)N2CCOCC2)cc1[N+](=O)[O-]`, for which the inhibition was 12.2% (inactive).

For `Cc1ccc(Nc2ccc(S(=O)(=O)N3CCOCC3)cc2[N+](=O)[O-])c(C)c1`, the inhibition was 11.1% (inactive).

Take `COc1ccc(C(=O)NCCc2nnc3ccc(SCC(=O)Nc4ccccc4)nn23)cc1`: the inhibition was -20% (inactive).

In the case of `Cc1ccc(OCC(=O)N2CCC(N3CC(C)CC(C)C3)CC2)cc1` (centres undefined), the inhibition was 17% (inactive).

In the case of `O=C(O)COc1ccc(S(=O)(=O)NCCc2ccccc2)cc1`, the inhibition was -12% (inactive).

As for `Oc1ccccc1Nc1ccccn1`, the inhibition was -5.39% (inactive).

In the case of `c1ccc(Nc2ccccn2)nc1`, the inhibition was -3.53% (inactive).

Consider `O=C(O)c1ccccc1C(=O)c1ccc(F)c(F)c1`, for which the inhibition is 3.3% (inactive).
